From the supplement of paper PMC6555819 come the findings set out here.

Holding throughout (assay): PBM binding z-score (relative to random genomic background probes); higher = stronger binding; sequences stand for … in GC…GCGATTGACAGCGTAGAATGAAGG
In assay [1] the test system is FXR:RXRa (NR concentration 270 nM, RXRa partner concentration 90 nM). Put shortly:
(§1)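 Custom Agilent 4×180K protein-binding microarrays carried double-stranded probes. Their 34-nt variable regions held direct-repeat seeds, single-nucleotide variants, half-site ablations and random human genomic background sequences. Arrays were incubated 1 h with ligand-free nuclear receptor dimers in PBS pH 7.4, 2% milk, 0.02% Triton X-100, 1 mM DTT, 0.2 mg/mL BSA and 0.4 mg/ml salmon testes DNA. Antibodies against each partner (one per run) detected binding, and scanned fluorescence was regression-normalized. Binding z-scores use random background probes as reference.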

The subject of assay [2] is LXRa:RXRa (NR concentration 270 nM, RXRa partner concentration 90 nM). Summed up: as §1
The subject of assay [3] is LXRa homodimer (NR concentration 270 nM). Put shortly:
as §1

Assay [4] deals with LXRb:RXRa (NR concentration 270 nM, RXRa partner concentration 90 nM). Summed up:
as §1

For assay [5], the system named is LXRb homodimer (NR concentration 270 nM). Summed up:
as §1

Assay [6] concerns PPARa:RXRa (NR concentration 270 nM, RXRa partner concentration 90 nM). Summed up: as §1
Assay [7] has as its system PPARg:RXRa (NR concentration 180 nM, RXRa partner concentration 90 nM). Put shortly: as §1
Assay [8] has as its system PPARg:RXRa 270nM:90nM, anti-RXR (NR concentration 270 nM, RXRa partner concentration 90 nM). Put shortly: as §1
For assay [9], the system named is PPARg:RXRa 30nM:10nM, anti-RXR (NR concentration 30 nM, RXRa partner concentration 10 nM). Put shortly:
as §1

The test system of assay [10] is PPARg:RXRa 90nM:30nM, anti-RXR (NR concentration 90 nM, RXRa partner concentration 30 nM). Summed up:
as §1

The subject of assay [11] is PPARg:RXRa DBDmut IVT, anti-RXR (DBD mutation: RXRa K156A/R161A, NR concentration 270 nM, RXRa partner concentration 90 nM). Put shortly:
as §1

Assay [12] concerns PPARg:RXRa IVT, anti-PPARg (NR concentration 270 nM, RXRa partner concentration 90 nM). Put shortly:
as §1

Assay [13] concerns PPARg DBDmut:RXRa IVT, anti-PPARg (DBD mutation: PPARg1 K132A/R137A, NR concentration 270 nM, RXRa partner concentration 90 nM). Summed up: as §1
Assay [14] has as its system PPARg DBDmut IVT, anti-PPARg (DBD mutation: PPARg1 K132A/R137A, NR concentration 270 nM). Put shortly: as §1
Assay [15] has as its system PPARg homodimer (NR concentration 180 nM). Put shortly: as §1
Assay [16] has as its system PXR:RXRa (NR concentration 270 nM, RXRa partner concentration 90 nM). Summed up: as §1
Assay [17] concerns PXR homodimer (NR concentration 270 nM). Summed up: as §1
In assay [18] the test system is RARa:RXR (NR concentration 270 nM, RXRa partner concentration 90 nM). Summed up: as §1
In assay [19] the test system is RARa homodimer (NR concentration 270 nM). Put shortly:
as §1

Assay [20] deals with RARb:RXRa (NR concentration 270 nM, RXRa partner concentration 90 nM). Put shortly:
as §1

As to TAGCCTAAGTCATTCAGGGGCCAGTATAGAAAGC, the PBM binding z-score is 0.125 in assay [1]; -0.0745 in assay [2]; -0.319 in [3]; 0.338 in [4]; -0.276 in [5]; 0.0691 in assay [6]. In addition, the PBM binding z-score in assay [7] is 0.0111; in [8] it was 0.16; in [9], -0.308; in [10], -0.241; in assay [11], -0.155; in assay [12] it was -0.0585. Further, the PBM binding z-score in assay [13] was 0.0399; in assay [14] it was 0.2; in assay [15], 0.00647; in [16], 0.14; in assay [17], -0.297; in assay [18], 0.276. Also, the PBM binding z-score in [19] was -0.483; in [20] it was 0.478.
TTACCAAAGTGAAGGTCGTTGATCCCTCTGTAGA: the PBM binding z-score in [1] was 2.06; in assay [2], 2.07; in assay [3] it was -0.0239; in assay [4] it was 1.33; in [5] it was -0.489; in [6], 1.15. In addition, the PBM binding z-score in assay [7] is -0.21; in [8] it was 0.882; in [9] it was 0.58; in [10], 0.768; in [11] it was 0.0303; in assay [12] it was 0.266. Moreover, the PBM binding z-score is -1.3 in [13]; -0.698 in assay [14]; 0.00936 in assay [15]; 1.15 in assay [16]; 0.234 in [17]; 1 in assay [18]. The figures for the PBM binding z-score in assay [19] and in assay [20] were -0.568 and 0.632, respectively.
Consider CAAACTAGGTCAAGAGGTCAAAGCCCGCTTCCCG, for which the PBM binding z-score in assay [1] was 7.07; in assay [2], 6.28; in assay [3], 5.68; in assay [4] it was 5.4; in assay [5] it was 1.5; in assay [6], 6.76. For the same sequence, the PBM binding z-score was found to be 10.1 in [7]; 8.55 in assay [8]; 7.71 in assay [9]; 8.87 in [10]; 8.12 in assay [11]; 8.64 in assay [12]. Besides, the PBM binding z-score in [13] worked out at 4.39; in assay [14] it was 2.45; in assay [15], 7.29; in assay [16] it was 6.42; in [17], 1.66; in assay [18], 7.68. Also, the PBM binding z-score in [19] was found to be 2.35; in assay [20], 5.54.
Take ATATGTAGGTTACATCAGGGTCATTCAGGCTATG: the PBM binding z-score came out at 3.26 in assay [1]; 4.84 in assay [2]; 2.29 in assay [3]; 3.97 in assay [4]; 0.66 in assay [5]; 5.17 in [6]. The PBM binding z-score was determined as 6.84 in assay [7]; 5.54 in [8]; 3.17 in [9]; 4.87 in assay [10]; 7.19 in [11]; 7.69 in assay [12]. Moreover, the PBM binding z-score in [13] came to 2.46; in assay [14], 2.26; in assay [15], 2.46; in [16], 4.24; in assay [17], 2.65; in [18], 4.06. In addition, the PBM binding z-score in [19] is 1.01; in assay [20] it was 2.77.
Take TATACAGGGTCAAAGGCAAGAGTACGAATGTCGA: the PBM binding z-score in assay [1] stood at 6.51; in assay [2] it was 6.12; in assay [3], 2.15; in [4], 4.62; in [5] it was 2.67; in assay [6], 5.97. Further, the PBM binding z-score in assay [7] is 7.76; in [8], 6.96; in assay [9] it was 4.69; in assay [10], 6.75; in [11], 2.4; in assay [12], 4.77. For the same sequence, the PBM binding z-score in assay [13] worked out at 3.32; in [14], 1.87; in assay [15], 2.27; in [16], 3.86; in assay [17] it was 1.15; in assay [18] it was 5.3. The PBM binding z-score in assay [19] was 1.42; in assay [20], 4.43.
In the case of ATCTCTAGGTAAAGATAGTGCAGTGAATGCAAAT, the PBM binding z-score in assay [1] was 0.222; in assay [2] it was 1.16; in assay [3], 0.00124; in assay [4], 0.147; in assay [5], 0.236; in assay [6], 0.141. Besides, the PBM binding z-score in assay [7] stood at 0.354; in assay [8], 0.233; in assay [9], 0.0457; in assay [10] it was 0.565; in assay [11], 1.33; in assay [12], 1.62. Moreover, the PBM binding z-score is 0.773 in assay [13]; 0.751 in [14]; -0.52 in assay [15]; -0.0642 in [16]; -0.041 in [17]; 0.189 in assay [18]. In addition, the PBM binding z-score in assay [19] was 0.661; in assay [20], -0.164.
Consider TCTCGGAGGAGACGAAAGGTCAGAGCTCGACATC, for which the PBM binding z-score was 2.04 in assay [1]; 2.95 in assay [2]; 1.15 in assay [3]; 2.59 in [4]; -0.403 in assay [5]; 3.49 in [6]. Further, the PBM binding z-score was 3.2 in [7]; 5.01 in [8]; 3.66 in assay [9]; 4.7 in assay [10]; 0.912 in assay [11]; 1.49 in assay [12]. In addition, the PBM binding z-score was -0.00299 in [13]; -0.844 in assay [14]; 3.1 in assay [15]; 3.44 in assay [16]; -0.0245 in assay [17]; 4.57 in [18]. Also, the PBM binding z-score amounted to 1.35 in [19] and 3.44 in [20].
